MsrA act = activates bovine MsrA enzyme; AID 602163; activation, % at 10.6 µM; purified bovine MsrA, absorbance read-out; hit rate 0.3% among 360,000; in the data active = activation above about 7.5%;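 note: 0% = vehicle and 100% = reference activator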
MsrA inhibitor = bovine MsrA inhibition. purified bovine MsrA, absorbance read-out. inhibition, % at 15.5 µM. hit rate 0.75% among 360,000. AID 651718;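 note: 0% = vehicle wells with enzyme and 100% = reference inhibitor wells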
14-3-3 Bad PPI = disrupts binding of bovine 14-3-3 zeta to phospho-Bad peptide | hit rate 0.71% among 220,000 | inhibition, % at 21.7 µM | P63103 | TR-FRET 14-3-3zeta/Dy647-pBad peptide displacement, 1 h;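 active = inhibition above about 70%, limit read from the data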;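 note: 0% = full 14-3-3 plus peptide FRET controls and 100% = background without 14-3-3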
pCIP destab = compounds decreasing mouse p/CIP protein stability; F442A p/CIP-EGFP cells, EGFP fluorescence, 16 h; decrease of EGFP signal, % at 10 µM; hit rate 0.01% among 290,000;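 active = EGFP signal decrease of at least 30% at 10 µM or well 3 SD below plate mean, unless failing retest; inactive = the rest, including hits failing retest or dose response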
Target sequence (Q05BA5 1-1403): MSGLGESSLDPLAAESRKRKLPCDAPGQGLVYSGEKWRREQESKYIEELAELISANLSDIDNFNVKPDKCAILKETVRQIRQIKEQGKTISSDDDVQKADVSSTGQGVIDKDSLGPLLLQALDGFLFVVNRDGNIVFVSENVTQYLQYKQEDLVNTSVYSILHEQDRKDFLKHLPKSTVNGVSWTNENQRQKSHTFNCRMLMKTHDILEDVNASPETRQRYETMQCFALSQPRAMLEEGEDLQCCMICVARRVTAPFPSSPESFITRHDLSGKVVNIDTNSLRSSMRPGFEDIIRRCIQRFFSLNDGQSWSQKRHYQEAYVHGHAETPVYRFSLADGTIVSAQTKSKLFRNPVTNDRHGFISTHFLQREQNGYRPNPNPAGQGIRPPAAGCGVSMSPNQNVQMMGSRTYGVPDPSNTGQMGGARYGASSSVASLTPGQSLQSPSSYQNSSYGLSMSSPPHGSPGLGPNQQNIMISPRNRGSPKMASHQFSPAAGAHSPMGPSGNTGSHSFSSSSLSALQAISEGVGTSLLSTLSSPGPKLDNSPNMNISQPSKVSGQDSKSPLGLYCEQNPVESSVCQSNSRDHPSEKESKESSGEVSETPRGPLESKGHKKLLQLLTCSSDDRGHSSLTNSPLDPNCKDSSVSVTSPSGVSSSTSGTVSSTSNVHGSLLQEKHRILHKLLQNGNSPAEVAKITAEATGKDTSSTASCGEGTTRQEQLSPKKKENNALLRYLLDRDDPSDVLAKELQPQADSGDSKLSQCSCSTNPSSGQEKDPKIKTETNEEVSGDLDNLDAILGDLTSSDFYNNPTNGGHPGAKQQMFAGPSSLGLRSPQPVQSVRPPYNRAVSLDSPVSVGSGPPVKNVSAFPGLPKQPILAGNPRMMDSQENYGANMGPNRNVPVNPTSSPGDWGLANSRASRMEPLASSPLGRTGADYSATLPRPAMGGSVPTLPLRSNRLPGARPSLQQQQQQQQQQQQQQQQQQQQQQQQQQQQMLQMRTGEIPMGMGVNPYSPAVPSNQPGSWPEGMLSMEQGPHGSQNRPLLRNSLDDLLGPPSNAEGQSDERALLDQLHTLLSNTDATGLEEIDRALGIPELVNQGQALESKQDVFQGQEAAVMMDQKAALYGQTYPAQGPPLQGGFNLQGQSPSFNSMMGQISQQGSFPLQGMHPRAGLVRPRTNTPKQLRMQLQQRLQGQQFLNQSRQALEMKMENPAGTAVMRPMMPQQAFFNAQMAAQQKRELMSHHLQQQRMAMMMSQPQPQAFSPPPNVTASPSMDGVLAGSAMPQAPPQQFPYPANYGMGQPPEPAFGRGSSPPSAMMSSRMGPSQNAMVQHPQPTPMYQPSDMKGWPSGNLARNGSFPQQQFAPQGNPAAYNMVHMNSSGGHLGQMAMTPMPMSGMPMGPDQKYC
MsrA conf = confirmation of bovine MsrA inhibitors; shares compounds with MsrA inhibitor; AID 651822; hit rate 41% among 2,300; purified bovine MsrA, absorbance read-out; inhibition, % at 15.5 µM;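 note: coupled to thioredoxin reductase with NADPH and selenocystamine and DMSO as substrate; 0% = vehicle only and 100% = full effect of reference inhibitor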
* marks the source's active call; other numbers are inactive results; nt = no result given. Sampled rows, rich in hits. Any-hit rate of the full collection: about 1.4%. Cut-off read from the data, not from the text of the source, unless noted: active = inhibition above about 4.5%; inactive = the rest.

SMILES	MsrA act	MsrA inhibitor	14-3-3 Bad PPI	pCIP destab	MsrA conf
C[C@@H]1OC(C2CCCCC2)N(C)[C@H]2C[C@H]3c4[nH]c5cccc(-c6ccccc6)c5c4CCN3C(=O)[C@@H]12 (stereo partly drawn)	nt	1	nt	nt	nt
O=C(/C=C/c1cccs1)Nc1nncs1	-6	5.9*	2	-6	4
Cc1cc(/C=C(\C#N)C(=O)O)c(C)n1CC1CCCO1 (stereo not drawn)	-1	5.2*	11	-1	6.2*
CN(/N=C/c1ccncc1)c1cnc2ccccc2n1	-17	4.7*	2	-2	4
COc1ccc(C(=O)N/N=C/c2ccc(SC)cc2)cc1	-6	5.2*	11	-10	5.9*
COc1ccc(C(C)=O)cc1CN1C(=O)NC2(CCCCC2)C1=O	-5	-1	11	2	nt
CC1(c2ccc(Cl)cc2)NC(=O)N(CC(=O)N2CCN(C(=O)c3cccs3)CC2)C1=O (stereo not drawn)	-2	1	nt	nt	nt
O=C1[C@H](Cc2ccccc2)NCC=CC[C@H](c2ccc(Cl)cc2)N1Cc1ccccc1	1	0	nt	nt	nt
O=S(=O)(Nc1ccc2c3c(cccc13)CC2)c1ccc(F)cc1	-2	-1	7	-17	nt
CCCCC(=O)NNC(=S)NC(=O)c1ccc(C)cc1	3	1	-17	-6	nt
CC(C)CN=CC1=C(O)c2ccccc2C1=O	-5	4	-2	-5	nt
COc1ccc(C2=CC(=O)CC(C)(C)C2)cc1OC	-11	4.8*	nt	nt	2
COC(=O)C1=C(C)N(C)C(=NCC2CC2)NC1c1ccc(Cl)cc1 (stereo not drawn)	nt	0	nt	nt	nt
CN(c1cccnc1)c1ccc(NC(=O)CCc2c[nH]c3ccccc23)cc1Br	nt	1	nt	nt	nt
CNC(=O)CSc1nnc(NC(=O)C2CC(=O)N(c3ccccc3OC)C2)s1 (stereo not drawn)	-2	0	nt	5	nt
Cc1[nH]c(C(=O)N/N=C/c2ccc(N(C)C)cc2)c(C)c1C(=O)N/N=C/c1ccc(N(C)C)cc1	-11	7.5*	-23	15	5.2*
O=c1cc(-c2ccco2)oc2ccccc12	3	4	nt	nt	nt
COC(=O)N1C[C@H](OC(=S)Nc2ccc(OC)cc2OC)[C@H]2C[C@@H]1c1ccccc1O2	nt	-1	nt	nt	nt
O=C(NCC(c1ccco1)N1CCCCC1)c1ccc([N+](=O)[O-])s1 (stereo not drawn)	-1	6.0*	nt	nt	4
O=C(C(=O)N1CCN(S(=O)(=O)c2ccc(OC(F)(F)F)cc2)CC1)c1cccc(C(F)(F)F)c1	nt	0	nt	nt	nt
O=C(O)CC1SC(N/N=C/c2ccc(Br)cc2)NC1=O (stereo not drawn)	-6	4.9*	-7	-2	2
CC(C)(C)C(=O)Nc1sc2c(c1C#N)CCC2	-4	5.9*	-1	8	4.7*
N#Cc1c(-n2cccc2C=O)sc2c1CCCC2	-5	11*	-6	4	10.0*
N#Cc1c(SCC(=O)Nc2nccs2)sc2c(O)cc(=O)[nH]c12	-5	4.9*	nt	-10	2
COc1ccc(/C=N/Nc2nn3cnnc3c3ccccc23)cc1	-2	5.1*	-6	-9	4
SMILES	MsrA act	MsrA inhibitor	14-3-3 Bad PPI	pCIP destab	MsrA conf
Cc1ccc(N=Cc2ccc(N(C)C)cc2)cc1	-5	6.5*	-25	0	4
COc1cccc(/C=C2\Oc3cc(OCC(=O)N4CCC[C@H]4C(=O)O)ccc3C2=O)c1	-3	5.7*	nt	2	5.9*
COCCN(C(=S)Nc1cc(C)cc(C)c1)C(C)c1ccco1 (stereo not drawn)	0	0	-17	2	nt
Oc1ccccc1C1=Nc2ccccc2N=C(c2ccco2)C1	-4	4.7*	6	1	2
NC(=S)N/N=C/c1ccc(/C=N/NC(N)=S)cc1	-5	10.0*	-1	-8	9.0*
COc1ccc(CCNC(=O)C2CCN(S(=O)(=O)c3ccc(OC)c(OC)c3)CC2)cc1OC	-2	-1	nt	0	nt
O=C1C(C=NCCCN2CCCC2=O)=C(O)c2ccccc21	-2	5.2*	-3	-3	3
COc1ccc(/C=N/Nc2nonc2N)cc1	-5	2	-5	-11	nt
O=C(NCc1ccccc1)[C@@H]1CCCN1C(=O)[C@@H]1CCCN1C(=O)c1cccs1	-1	-1	nt	nt	nt
COc1ccc2ccccc2c1/C=N\NC(=O)c1cccnc1	-2	1	nt	nt	nt
COc1ccc(-n2c(=O)[nH]cc(C(=O)Nc3ccc4c(c3)OCCO4)c2=O)cc1	-1	0	-5	-20	nt
CSc1c(N(C)C)c(=O)c1=S	nt	5.2*	nt	nt	4
COc1cc(/C=N/N=C2/NC(=O)C(c3ccccc3)S2)ccc1O (stereo not drawn)	-10	4.9*	7	-3	4
C(=N\Nc1nc2ccccc2s1)/c1ccco1	-15	6.2*	43	-1	5.5*
C=CCC1(CC=C)CCCN1C(=O)c1cc(COc2ccc(C)nc2)on1	-3	-1	nt	-15	nt
CCOC(=O)Cc1csc(NC(=O)/C=C/c2ccc(Br)o2)n1	-9	5.5*	-4	-10	4
CCn1c(=NC(=O)c2ccco2)sc2cccc(F)c21	-3	4.9*	10	0	4
CC1(C)C=C(c2ccc(C=O)s2)CC(C)(C)N1C=O	-10	4.8*	1	2	3
Cc1cc(N2CCc3ccccc32)n2ncnc2n1	-2	5.3*	nt	nt	4
CCOC(=O)C1=C(CN2CCN(C(=O)c3ccco3)CC2)NC(=O)NC1c1ccc(F)cc1 (stereo not drawn)	0	1	nt	1	nt
O=C1C(C=NCCCn2ccnc2)=C(O)c2ccccc21	-9	4.7*	nt	nt	2
CN1CCN(C(=O)c2c(NC(=O)c3ccco3)sc3c2CCC(C(C)(C)C)C3)CC1 (stereo not drawn)	-4	-1	2	-10	nt
COc1cccc(-c2nc(-c3ccccc3)c3ccc(Cl)cc3n2)c1	-8	0	nt	nt	nt
C[C@@H]1C=CCCO[C@]12C(=O)N(Cc1ccccc1C(F)(F)F)c1cccc(Br)c12	nt	1	nt	nt	nt
N#C/C(=C/c1ccc(Br)o1)C(N)=S	nt	nt	9	-4	nt
SMILES	MsrA act	MsrA inhibitor	14-3-3 Bad PPI	pCIP destab	MsrA conf
Cc1[nH]c(C(=O)N/N=C/c2ccc(C(=O)O)cc2)c(C)c1C(=O)N/N=C/c1ccc(C(=O)O)cc1	-16	9.9*	4	2	9.4*
COc1ccc(-c2c(C)nc3c(-c4ccccn4)cnn3c2N)cc1	-3	2	nt	-2	nt
Cc1csc(N(C(=O)c2cccc(S(=O)(=O)N(C)C)c2)c2ccccc2)n1	-5	0	-6	-1	nt
COc1ccc2cc3cc(C(=O)NCCC(C)C)oc3nc2c1	-2	1	nt	-5	nt
CCC(=O)Nc1c2c(nn1-c1ccc(F)cc1)CS(=O)(=O)C2	-1	0	nt	2	nt
COc1ccc(C=CC(=O)c2ccc3cc(OC)c(OC)cc3c2)cc1OC	-5	2	nt	nt	nt
Cn1cccc1/C=N/NC(N)=S	-1	7.4*	-10	-8	4
COc1ccc(/C=C/C(=O)c2ccc(O)cc2)cc1	-10	5.2*	6	-1	4
O=C(O)c1cccc2c1-c1c(cccc1[N+](=O)[O-])C2	-3	5.9*	nt	nt	3
CCN(CC)CCCN1C(=O)C(=O)/C(=C(/O)c2ccccc2)C1c1cc(OC)ccc1OC (stereo not drawn)	-1	19*	nt	-7	6.4*
